p53ts 39C tox: qHTS Screen for Compounds that Selectively Target Cancer Cells with p53 Mutations: Cytotoxicity of p53ts Cells at the Nonpermissive Temperature. H1299-p53A138V viability at 39C, ATP luminescence, 24 h. Potency, µM (highest dose often 46.1 µM), usual class: cytotoxic. 130,000 tested, 1.5% active; also: nearly all actives have a fitted effect of over 55% in size
Peg3 imprint: qHTS Assay for Compounds that Induce Erasure of Genomic Imprints; mouse ES Peg3-LacZ reporter, beta-gal luminescence, 40 h; Potency, µM (top dose mostly 60.7 µM), usual class: activators; 110,000 tested, 0.02% active
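Imprint erasure is scored as LacZ activity from the silenced maternal Peg3 allele in feeder-free female ES cells cultured 40 h with LIF. Luminescence is normalized to in-plate negative controls and fitted to the Hill equation.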
p53ts 32C kill: qHTS Screen for Compounds that Selectively Target Cancer Cells with p53 Mutations: Cytotoxicity of p53ts Cells at the Permissive Temperature. H1299-p53A138V at 32C, ATP luminescence viability, 24 h. Potency, µM (highest dose often 46.1 µM), actives largely listed as cytotoxic. 130,000 tested, 0.93% active; also: nearly all actives have a fitted effect of over 55% in size
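Cells: H1299 p53ts (A138V), 600/well, pre-incubated 16–30 h at 37C. Cpd up to 46 uM, 24 h, 32C. Readout: ATPlite luminescence, 20 min RT. Normalization: DMSO vs tamoxifen 100 uM. AC50 by Hill equation.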
IkB signaling: IkB Signaling; Potency, µM (doses to about 57.1 µM); ABC-DLBCL IkBa-CBG/CBR dual luciferase ratio, 4 h; response scale: scaled: untreated 0%, proteasome inhibitor 100%; AID 445, 2006; 110,000 tested, 0.04% active; active = well fitted curve in the direction sought with a large enough effect in the signal ratio, not every such curve was filed as active; inconclusive = small, poorly fitted or top-dose-only effect, or a change in a side signal; the % refers to the signal ratio;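 also: the direction sought is a rising ratio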
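In this assay, an IκBα–CBG68 fusion accumulates when IKK-driven degradation is blocked; native CBR normalizes for cell number. OCI-Ly3 cells were treated 4 h with compound and doxycycline, then green and red light read after Chroma-Glo addition.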
Hits are given with their value; i = inactive; ? = inconclusive; nt = not tested or not shown; [ ] = remark or other dose. In the library only some 1.6% were active in any assay of this set; here they are far more common. Unless noted, calls follow the shape of the dose curve; as a rule, active = well fitted curve in the direction sought with a large enough effect; inconclusive = small, poorly fitted or top-dose-only effect, or another doubt; inactive = no such curve, though single readings can be large; an effect the other way counts as inactive or inconclusive.

SMILES	p53ts 39C tox	Peg3 imprint	p53ts 32C kill	IkB signaling
CC[C@@H]1CN2CCc3cc(OC)c(OC)cc3[C@H]2C[C@@H]1C[C@@H]1NCCc2cc(OC)c(OC)cc21	?	nt	i	?
CC(C)=CCCC1(C)C=Cc2c(O)c3c(c(CC=C(C)C)c2O1)OC12C(=CC4CC1C(C)(C)OC2(C/C=C(/C)C(=O)O)C4=O)C3=O (centres undefined)	6.3µM	i	4µM	nt
Oc1ccc([C@H](O)C2CCCCN2)cc1O (some centres undefined)	nt	i[10.9 µM]	nt	nt
C=C[C@@H]1CN2CC[C@H]1CC2[C@H](O)c1ccnc2ccccc12 (some centres undefined)	nt	i[10.9 µM]	nt	nt
Cc1ccc(C(=O)COC(=O)c2cccc(NC(=O)c3ccc(Br)cc3)c2)cc1	7.9µM	i[10.9 µM]	?	?
CN1C[C@@H](CNC(=O)OCc2ccccc2)C[C@H]2c3cccc4c3c(cn4C)C[C@@H]21	nt	nt	nt	i
CCCC[N+]1(C)[C@@H]2CC(OC(=O)[C@@H](CO)c3ccccc3)C[C@H]1[C@H]1O[C@H]12 (some centres undefined)	i	nt	i	i
N[C@H](Cc1c[nH]c2ccccc12)P(=O)(O)O	i[9.22 µM]	0.63µM	i[9.22 µM]	i[11.4 µM]
Oc1ccc2c3c1O[C@@H]1c4[nH]c5c(c4C[C@@]4(O)[C@@H](C2)N(CC2CC2)CC[C@]314)C[C@]1(O)[C@@H]2Cc3ccc(O)c4c3[C@@]1(CCN2CC1CC1)[C@H]5O4	i	nt	i	i
C#CCN[C@@H](C)Cc1ccccc1	i	nt	i	i
O=C(O)CN1CCN(CC(=O)O)CC(=O)[O][Hg][O]C(=O)C1	i[9.22 µM]	i[10.9 µM]	i[9.22 µM]	4µM
CC(C)=CCCC1(C)C=Cc2c(O)c3c(c(CC=C(C)C)c2O1)OC12C(=CC4CC1C(C)(C)OC2(C/C=C(/C)C(=O)O)C4O)C3=O (centres undefined)	5µM	i	5µM	nt
CNc1ccc2oc(C[C@H]3O[C@]4(CC[C@H]3C)O[C@H]([C@H](C)C(=O)c3ccc[nH]3)[C@H](C)C[C@H]4C)nc2c1C(=O)O	3.2µM	i	4µM	?
C[C@@]12CC[C@H]3[C@@H](CCC4=C(O)C(=O)CC[C@]43C)[C@H]1CCC2=O	i	nt	i	i
COc1cc2c(cc1OC)[C@@]13CCN4C=C5CCO[C@H]6CC(=O)N2[C@@H]1C6[C@H]5C[C@H]43 (some centres undefined)	nt	i[10.9 µM]	nt	nt
COc1ccc2nc(N3CCN(C(=O)CS(=O)(=O)c4ccc(C)cc4)CC3)sc2c1	7.9µM	i[10.9 µM]	11µM	i
C[C@H](N[C@@H](C)CCc1ccccc1)[C@H](O)c1ccc(O)cc1	i	nt	i	i
CC(C)CCCC1(C)C=Cc2c(O)c3c(c(CCC(C)C)c2O1)OC12C(CC4CC1C(C)(C)OC2(CCC(C)C(=O)O)C4O)C3=O (centres undefined)	?	?	i	nt
C=CCN1CC[C@@]23CCCC[C@@H]2[C@@H]1Cc1ccc(O)cc13	i	nt	i	i
COc1c(C)cc(Br)cc1C(=O)Nc1ccc(-c2nc3ncccc3o2)cc1	6.3µM	i[10.9 µM]	i	i
CC(=O)[O][Hg][c]1ccccc1	1.6µM	i	1µM	?
NC(=O)CI	5µM	i	6.3µM	i
C[C@]12CC[C@H](O)C[C@@H]1CC[C@H]1[C@H]2CC[C@]2(C)[C@H](C(=O)CO)CC[C@@H]12	i	nt	i	i

Source: PubChem BioAssay
